Pf Dd2 growth = inhibitors of Plasmodium falciparum Dd2 growth; P. falciparum Dd2 growth, SYBR Green, 72 h; Potency, µM (titrated, usually from 28.9 µM), most hits filed as inhibitors; 4.3% of 120,000 active; AID 1347417; active means well fitted inhibition curve with a large enough effect; further: nearly all actives have a fitted effect of over 65% in size
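Infected erythrocytes (Dd2, 0.3% parasitemia, 2.5% hematocrit final) are added to compound in RPMI-1640/Albumax II medium, grown 72 h at 37C in low oxygen, then lysed with saponin/Triton-X containing SYBR Green and read by fluorescence.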
Numbers stand for hits; i = inactive; [ ] = another dose, or the depositor's remark. The full list was thinned out, with hits kept by preference.

SMILES | Pf Dd2 growth
O=C(c1ccc2c(c1)N(Cc1ccccc1F)C(=O)c1ccccc1S2(=O)=O)N1CCCC1 | i
CCOCCCNCc1ccc(-c2ccccc2)o1 | 11µM
c1ccc(COc2ccc(CN3CCSCC3)cc2)nc1 | i
CO[C@H]1C(=O)N(C(C)C)[C@H]1C1CCN(C(=O)c2ccc3ncccc3c2)CC1 | i
Cc1sc2nc(CCN)nc(N(C)CCCCN3CCOCC3)c2c1C | i
CCCS(=O)(=O)N1C[C@@H](Oc2cccnc2)C[C@H]1C(N)=O | i
CN1CCCCCC(O)c2cc(C(=O)Nc3cccc(OC(F)(F)F)c3)ccc21 (configuration not stated) | 14.1µM
COc1ccc(-c2nc3ccccc3n2Cc2ccc(Cl)cc2)cc1 | i
CS(=O)(=O)N1CCC(C2CCN(Cc3ccsc3)C2)CC1 (configuration not stated) | i
CCc1nc2c(c(-c3ccc(OC)cc3)n1)CCN(Cc1ccc(C(F)(F)F)cc1)CC2 | 11µM
Cc1ccc(CNC(=O)c2ccc(Nc3nc4ccccc4n4nnnc34)cc2)cc1 | i
Cc1ccc(C)c(N2CCN(C(=O)CN3CCSc4ccccc43)CC2)c1 | i
CCOc1ccc(C(=O)N[C@H]2CCOC[C@H]2C2CCOCC2)o1 | i
COCCn1c(CN2C(=O)CCc3ccccc32)nnc1C1CC(N)C1 (configuration not stated) | i
COc1cc(F)ccc1-c1cn(C)c(=O)n2cc(COc3ccc(C(=O)O)cc3)nc12 | i
COc1ccc(C(=O)N2CCCN(S(=O)(=O)c3ccccc3)CCC(=O)NCC2)cc1F | i
COc1cccc([S+](=O)([O-])N2CCC3(CC(C(C)C)=NO3)C2)c1 (configuration not stated) | i
CN1CCN(Cc2ccc(Nc3cnc4ccc(N5CCOCC5)nn34)cc2)CC1 | i
Cc1nn2c(c1-c1ccccc1OCc1ccccc1)N(C(=O)CCc1cccnc1)CCC2 | i
CCOC(=O)C1=C(C)N=C2SC=C(CC(=O)NC3CC3)N2C1c1ccccc1C (configuration not stated) | i
O=C(C[C@@H]1O[C@H](CNC(=O)C2CCCC2)[C@@H](O)[C@H]1O)Nc1ccccc1 | i
CCN(C(=O)CCc1nc(-c2ccc(C)cc2)no1)c1cc(C)ccc1C | i
O=C(NCc1ccco1)c1ccc2c(c1)N(Cc1ccccc1)C(=O)c1ccccc1S2(=O)=O | i
CC1CCc2nc(NC(=O)COc3ccc(C(C)(C)C)cc3)sc2C1 (configuration not stated) | i
CCOc1ccccc1CNC(=O)[C@H]1CCC[C@H]1NC(=O)c1ccc(OC)cc1 | 11µM
SMILES | Pf Dd2 growth
Cn1cc(CN2CCN3C(=O)N(C4CCOCC4)C[C@H]3C2)cn1 | i
COCC1CN(C(C)=O)CC12CCN(Cc1ccccc1C(F)(F)F)CC2 (configuration not stated) | i
COCCOC1CCOC2(CCN(C(=O)c3nccc4ccccc34)CC2)C1 (configuration not stated) | i
CCN(Cc1ccncc1)C(=O)CC1=C2CCCCC2N(C)C1=O (configuration not stated) | i
COCC1(C(=O)N2CCN(c3cc(C4CC4)ncn3)CC(O)C2)CC1 (configuration not stated) | i
CC(C)(C)OC(=O)N1CCC(c2c(C(=O)N3CCN(c4ncccn4)CC3)cnn2-c2ccccc2)CC1 | i
O[C@@H]1C[C@@H](c2nc(-c3ccc4c(c3)OCO4)no2)N(Cc2ccccc2)C1 | i
CCn1cc(CN(CCOC)Cc2cccs2)ccc1=O | i
COc1ccccc1N1CCN(C(=O)c2cn(CC(C)C)c(=O)c3c2c2ccccc2n3C)CC1 | 7.9µM
CCC1(CO)CCCN(C(=O)CCc2ccc3c(c2)OCO3)C1 (configuration not stated) | i
CN(CCC(O)c1ccccc1)c1nccc(-c2cccnc2)n1 (configuration not stated) | 10µM
Cc1ccc(C)c(Nc2cc(C(=O)NCCCN(C)C3CCCCC3)c3ccccc3n2)c1 | i
CCCCCN1C(C(=O)c2ccccc2)=C(OC(=O)CC)c2ccccc2S1(=O)=O | 3.16µM
F[C@@H]1CN(Cc2cccnc2)C[C@@H]1OCc1nc2ccccc2[nH]1 | i
Cc1noc(-c2cccc(F)c2)c1C(=O)NCc1cccc(Cl)c1 | i
COc1ccc(N2Cc3c(NCC4CC4)ncnc3N(C)CC2=O)cc1 | i
CCc1noc(-c2cn(C3CCN(C(=O)c4ccc(C)s4)CC3)nn2)n1 | i
O=C(Nc1c(C(=O)N2CCN(c3ccccc3F)CC2)oc2ccccc12)c1ccccc1F | i
COc1ncccc1C(=O)N1CCCC(c2nnc(Cn3ccnc3)n2C)C1 (configuration not stated) | i
CC(CCc1ccccc1)NC(=O)Cn1cccc1-c1nc(-c2ccc3c(c2)OCO3)no1 (configuration not stated) | i
CSc1ccc(CCNC(=O)c2ccc(-n3c(C)cc4c3CCC(C)C4)cc2)cc1 (configuration not stated) | i[5.79 µM]
COc1cncc(NC(=O)C2=NO[C@@H]3CN(Cc4sccc4C)C[C@H]23)c1 | i
CC(C)NC(=O)N1Cc2ccccc2OC2(CCN(C(=O)N3CCN(C)CC3)CC2)C1 | i
O=C(CCc1ccnc(N2CCCC2)c1)N1CCN(c2cccc(Cl)c2)CC1 | 5µM
CC(=O)Nc1ccc(S(=O)(=O)N[C@H]2CO[C@H]3[C@@H]2OC[C@@H]3n2nnnc2Oc2cccc(N3CCOCC3)c2)cc1 | i
SMILES | Pf Dd2 growth
C#CCN(C)C(=O)[C@@H]1CCCN1[C@@H](C(=O)NC)c1ccccc1F | i
CCOc1ccc(-n2nc3ccc(NC(=O)c4ccc(-c5cccc(Cl)c5)o4)cc3n2)cc1 | 2.8µM
CC1=C[C@@H](CN(C)CCc2ccccn2)[C@H](C(C)C)C[C@H]1Cc1nnc(-c2ccccc2)o1 | 2.24µM
Cc1cc(C)cc(NC(=O)CCCn2nc(C)c3c(C)n(-c4ccccc4)nc3c2=O)c1 | i
CC(C)C(=O)N1Cc2ccccc2CC2(CCCN(Cc3ccccc3)C2)C1 (configuration not stated) | 3.5µM
Cc1cc(C)n(Cc2cccc(C(=O)N[C@@H]3CCNC[C@H]3O)c2)n1 | i
CCn1ccc(C(=O)N2CCC3(CC2)c2[nH]c4ccccc4c2CCN3C)n1 | i
CN1CC(c2ccccc2)CC2(CCN(C(=O)C3CCOCC3)CC2)C1 (configuration not stated) | i
Cc1cc(N2CCCCC2)nc2ccc(NC(=O)c3cccc(F)c3)cc12 | i
CN(CC1CCN(CCc2cccc(F)c2)CC1)C(=O)COc1cccnc1 | i
COc1ccc(C(=O)N[C@@H]2CCC[C@@H]2C(=O)NCc2cc(OC)ccc2OC)cc1 | i
COc1ccc(-c2nc(C(C)C)nc3c2CCN(C(=O)Nc2ccccc2)CC3)cc1 | 5.01µM
CCCN(C(=O)c1cc2ccc3cccnc3c2[nH]1)c1ccc(F)cc1 | i
COc1ccc(-c2nc(C3CC3)nc3c2CN(C(=O)c2ccccc2F)CC3)cc1 | i
O=C([C@H]1CCC[C@H](O)C1)N(CCc1ccc(Cl)cc1)Cc1cccnc1 | i
CC(=O)N1CCc2nn(CC(=O)Nc3cccc(Br)c3)c(=O)cc2C1 | i
CC(C)NC(=O)C[C@@H]1CCNC[C@@H]1Cc1cc(-c2ccc(C(C)(C)C)cc2)on1 | 7.1µM
